Data on three molecules can be found in PubChem BioAssay AID651871 (Sanford-Burnham Center for Chemical Genomics, 2012).

The subject of this experiment is HL-1. In words: protection of cardiomyocytes from stress damage, SAR follow-up, cell-based, panel, H9c2 and HL-1, ATP luminescence, set 2 (AID 651871).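 Also: cells exposed to stressor for 2 h before ATP readout; reference of the scale not given here.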 Particulars: H9c2/HL-1 cardiomyocytes, 2-deoxyglucose stress, with 2-deoxyglucose.
The mark [1] stands for this setting: run 8, at 79 µM (top of the series).

“And” between values parts separate entries of the source, which are not always exact repeats. Equal entries are not always repeated.

`COc1ccc2c(c1OC)C(=O)N1c3ccccc3C(=O)N(Cc3cccc(Cl)c3Cl)C21` (centres undefined): the activity (protection/inhibition) by setting is: (run 8, at 19.8 µM (top of the series)) 51.9% and 34.6%; under setting [1], -9.25%.

With `CCOC(=O)c1cccc(NC(=O)CNC(=O)c2cc(-c3cc(OC)c(OC)c(OC)c3)nc3ccccc23)c1`, the activity (protection/inhibition) under setting [1] worked out at 74.3%.

On to `COc1ccc2nc(-c3cc(OC)c(OC)c(OC)c3)cc(C(=O)NCC(=O)Nc3ccc(C(C)=O)cc3)c2c1`, for which the activity (protection/inhibition) under setting [1] came out at 97.2%.
